Inconclusive results are not listed. Calls of active or inactive are those of the source. Unless noted, the call rests on the fitted dose curve; in most records, active means well fitted curve in the direction sought with a large enough effect; inconclusive means small, poorly fitted or top-dose-only effect, or another doubt; inactive means no such curve, though single readings can be large; an effect the other way counts as inactive or inconclusive.
Key:
[1] = Cell Viability - BJ (AID 421; calls by dose curve;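 further: potency means the concentration at half of the fitted maximal effect; cells exposed to compound for 40 hours at 37 °C before readout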); conditions: BJ fibroblast viability, qHTS
How it was run: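 Normal human BJ foreskin fibroblasts, 1500/well in complete medium, treated 40 hr at 37 °C. Cellular ATP by CellTiter-Glo luminescence; normalized to DMSO and 100 uM tamoxifen, AC50 from Hill fit.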

[2] = Cell Viability - Jurkat (AID 426;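 active means dose-dependent loss of cell ATP signal giving a full or clear fitted curve, ranked by lower potency value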; further: potency means the concentration at half of the fitted maximal effect); conditions: qHTS
How it was run: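 Cells of the human T-cell leukemia line Jurkat (E6-1) are seeded at 5000 per well, treated with compound across a concentration range for 40 hours at 37 °C, then lysed with CellTiter-Glo; luminescence reports ATP.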

[3] = Cell Viability - Hek293 (AID 427;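 active means compounds whose dose-response curve shows a full or clear partial loss of cell viability, called from curve shape rather than a numeric limit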;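 further: potency means the concentration at half of the fitted maximal effect; cells exposed to compound for 40 hours at 37 °C before reading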); conditions: qHTS
How it was run: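 HEK293 cells in complete medium were exposed to compound for 40 hr at 37 °C, then cellular ATP was read by CellTiter-Glo luminescence. Data were normalized to DMSO (basal) and 100 uM tamoxifen (100% inhibition), and AC50 came from Hill fits.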

[4] = Cell Viability - HepG2 (AID 433; calls by dose curve;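 further: potency means the concentration at half of the fitted maximal effect; potency for ATP loss meaning cytotoxicity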); conditions: qHTS
How it was run: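 Cytotoxicity read as ATP loss (CellTiter-Glo luminescence) after 40 hr compound exposure of HepG2, 1500 cells/well, 37 °C. AC50 by Hill equation; 0% set by DMSO, 100% inhibition by 100 uM tamoxifen.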

[5] = Cell Viability - MRC5 (AID 434; calls by dose curve;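 further: potency means the concentration at half of the fitted maximal effect; potency reflects cytotoxicity seen as loss of intracellular ATP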); conditions: MRC5 lung fibroblast viability, qHTS
How it was run: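 AC50 values come from Hill-equation fits of intracellular ATP loss, measured by CellTiter-Glo luminescence. Normal lung fibroblasts (MRC5) had 40 hr compound treatment at 37 C, normalized between DMSO and 100 uM tamoxifen.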

[6] = Cell Viability - SK-N-SH (AID 435; calls by dose curve; further: potency means the concentration at half of the fitted maximal effect); conditions: SK-N-SH neuroblastoma cell viability qHTS
How it was run: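 qHTS cytotoxicity: CellTiter-Glo ATP luminescence after 40 h compound exposure of human neuroblastoma SK-N-SH cells at 37 °C. AC50 derived by Hill-equation fitting, with DMSO as basal and 100 uM tamoxifen as full inhibition.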

[7] = Cell Viability - N2a (AID 540); conditions: N2a mouse neuroblastoma cell viability; activity change, negative = cytotoxicity: at 92.2 µM (top of the series);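 further: plate controls were DMSO alone for no effect and tamoxifen control for full effect; nearly all actives have a fitted effect of over 45% in size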
How it was run: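 Cytotoxicity was scored as loss of cellular ATP in N2a cells, a mouse neuroblastoma line. Compounds are applied in a qHTS concentration series for 40 hr at 37 °C.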

[8] = Cell Viability - NIH 3T3 (AID 541); conditions: NIH 3T3 cell viability, qHTS; activity change, negative = cytotoxicity: at 92.2 µM (top of the series);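 further: plate controls were DMSO alone for no effect and tamoxifen positive control for full effect; nearly all actives have a fitted effect of over 25% in size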
How it was run: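 Cells seeded at 1000/well, rested 5 hr at 37 °C, then dosed and incubated 40 hr at 37 °C. CellTiter-Glo added, 20 min room temperature, luminescence read. AC50 by Hill fit.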

[9] = Cell Viability - HUV-EC-C (AID 542); conditions: HUV-EC-C endothelial cell viability, qHTS; series mostly up to 92.2 µM; further: on the % scale 0 is the no-effect control and ±100 the full control effect; nearly all actives have a fitted effect of over 35% in size
How it was run: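 Cells were seeded at 1000 per well and incubated 5 hr at 37 °C before compound addition. After 40 hr at 37 °C, CellTiter-Glo reagent was added for 20 min and luminescence read. AC50 values came from Hill-equation modelling.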

[10] = Cell Viability - H-4-II-E (AID 543); conditions: H-4-II-E rat hepatoma viability; series mostly up to 92.2 µM; further: on the % scale 0 is the no-effect control and ±100 the full control effect; nearly all actives have a fitted effect of over 35% in size
How it was run: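 Cells seeded at 1500 per well and rested 5 hr; compounds added; 40 hr incubation at 37 °C; CellTiter-Glo added, 20 min at room temperature; luminescence read. Hill-equation fits gave AC50.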

[11] = Cell Viability - SH-SY5Y (AID 544); conditions: SH-SY5Y neuroblastoma cell viability; viability change, negative = cytotoxic: at 92.2 µM (top of the series); further: nearly all actives have a fitted effect of over 55% in size
How it was run: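 Cells were plated at 1500 per well and allowed 5 hr at 37 °C. Compounds were added across a concentration range and incubated 40 hr at 37 °C. CellTiter-Glo was added for 20 min at room temperature before luminescence reading.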

[12] = Cell Viability - Renal Proximal Tubule (AID 545); conditions: renal proximal tubule cells viability, primary cells of rat origin; series mostly up to 91.7 µM; further: nearly all actives have a fitted effect of over 40% in size
How it was run: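 Viability taken as intracellular ATP (CellTiter-Glo luminescence) after 40 hr, 37 °C compound treatment of primary proximal tubule cells from rat kidney, 1000 cells/well; Hill-equation fits of qHTS concentration-response data gave AC50.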

[13] = Cell Viability - Mesenchymal (AID 546); conditions: mesenchymal cells viability, qHTS; series mostly up to 91.7 µM;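 further: cells exposed to compound for 40 hours before reading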
How it was run: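 CellTiter-Glo luminescence (intracellular ATP, 20 min room temperature) after 40 hr compound exposure at 37 °C of 1000 glomerulus-derived human kidney mesenchymal cells/well; AC50 values obtained by fitting qHTS concentration-response data to the Hill equation.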

[14] = Cellular Toxicity (caspase-3) HepG2 (AID 654); conditions: HepG2 caspase-3 activation, luminescence; series mostly up to 92.2 µM;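 further: cells exposed to compound for 16 hours before reading; 0% = DMSO alone and 100% = caspase signal from 100 µM tamoxifen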
How it was run: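 Caspase 3/7 activation in HepG2 is measured as rising luminescence after a 16 hr treatment at 37 °C. Values are scaled between DMSO basal and 100 uM tamoxifen, and AC50 is fitted with the Hill equation.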

[15] = Cellular Toxicity (caspase-3) Jurkat (AID 655); conditions: Jurkat caspase-3 activation, luminescence; caspase-3 activation: at 92.2 µM (top of the series), DMSO = 0%, tamoxifen = 100%;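 further: cells exposed to compound for 16 h at 37 °C before reading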
How it was run: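 Luminescent Caspase-Glo 3/7 read-out (20 min, room temperature) after 16 h compound treatment at 37 C of 5000 Jurkat cells per well. AC50 derived by Hill-equation fitting, scaled between DMSO basal and 100 uM tamoxifen stimulation.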

[16] = Cellular Toxicity (caspase-3) HUV-EC-C (AID 656); conditions: HUV-EC-C cells, caspase-3 activation (apoptosis), vehicle = 0, 100 µM tamoxifen = 100%; series mostly up to 92.2 µM
How it was run: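 Luminescent Caspase-Glo 3/7 readout after 16 h, 37 °C compound exposure of HUV-EC-C endothelial cells, 1000 per well, complete medium. AC50 derived by Hill fitting, with DMSO as baseline and 100 uM tamoxifen as full activation.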

[17] = Cellular Toxicity (caspase-3) SHSY5Y (AID 657); conditions: SH-SY5Y caspase-3 activation, DMSO zero, 10 µM staurosporine = 100%; series mostly up to 91.7 µM
How it was run: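 Luminescent Caspase-Glo 3/7 read-out, 1 hr room temperature, follows 16 hours of compound treatment of SH-SY5Y cells at 37 °C. Normalization: DMSO basal, 10 uM staurosporine as 100%; AC50 values from Hill-equation concentration-response fits.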

[18] = Cellular Toxicity (caspase-3) BJ (AID 658); conditions: BJ fibroblasts, luminescence, normalized: DMSO 0%, staurosporine 100%; series mostly up to 91.7 µM
How it was run: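 Caspase-Glo 3/7 luminescence, read 1 hr after reagent at room temperature, in normal BJ fibroblasts exposed 16 hours at 37 °C. AC50 values from Hill-equation concentration-response, scaled between DMSO basal and 10 uM staurosporine as 100%.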

[19] = Cellular Toxicity (caspase-3) MRC-5 (AID 659); conditions: MRC-5 cells, luminescence, normalized: DMSO 0%, 10 µM staurosporine 100%; series mostly up to 91.7 µM
How it was run: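 Luminescent Caspase-Glo 3/7 read-out (1 h, room temperature) after a 16 h, 37 °C compound exposure of MRC-5 lung fibroblasts at 1500 cells/well. Concentration-response AC50 from Hill equation; 0% DMSO, 100% 10 uM staurosporine.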

[20] = target: Mitogen-activated protein kinase 10 (Mus musculus) (UniProt Q61831); experiment: JNK3 AlphaScreen Assay (AID 530; active means well fitted curve in either direction with a large enough effect, not every such curve was filed as active;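 further: kinase came from lysate of stimulated human HepG2 cells; signal reports phosphorylation of biotinylated GST-cJun 1-79 at Ser73 with 10 µM ATP; on the % scale 0 is the no-effect control and ±100 the full control effect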); conditions: JNK3 lysate, c-Jun phosphorylation; series mostly up to 57.1 µM
How it was run: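 qHTS titrations with 15 min compound pre-incubation before adding ATP (10 uM final). Read-out: AlphaScreen of Ser73-phosphorylated biotin-GST-cJun using HepG2 lysate JNK3 activated by IL-1β and TNFα.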

CCOCCO
inactive: Potency [1] > 92 µM | Potency [2] > 92 µM | Potency [3] > 92 µM | Potency [4] > 92 µM | Potency [5] > 92 µM | Potency [6] > 92 µM | activity change, negative = cytotoxicity [7] -17.9% | Potency [8] | Potency [9] | Potency [10] | Potency [11] | Potency [12] | Potency [13] | Potency [14] | caspase-3 activation [15] 0.459% | outcome [16] | outcome [17] | outcome [18]

C=CCCCCCC
inactive: Potency [1] > 92 µM | Potency [2] > 92 µM | Potency [3] > 92 µM | Potency [4] > 92 µM | Potency [5] > 92 µM | Potency [6] > 92 µM | activity change, negative = cytotoxicity [7] 6.33% | Potency [8] | Potency [9] | Potency [10] | Potency [11] | Potency [12] | Potency [13] | Potency [14] | caspase-3 activation [15] -1.08% | outcome [16] | outcome [17] | outcome [18] | outcome [19]

CCOc1ccc(NC(C)=O)cc1N
inactive: Potency [1] > 92 µM | Potency [2] > 92 µM | Potency [3] > 92 µM | Potency [4] > 92 µM | Potency [5] > 92 µM | Potency [6] > 92 µM | outcome [20] | Potency [8] | Potency [9] | Potency [10] | Potency [11] | Potency [13] | Potency [14] | outcome [16] | outcome [17] | outcome [18] | outcome [19]

Cc1ccc(Cl)cc1
inactive: Potency [1] > 92 µM | Potency [2] > 92 µM | Potency [3] > 92 µM | Potency [4] > 92 µM | Potency [5] > 92 µM | Potency [6] > 92 µM | activity change, negative = cytotoxicity [7] 1.61% | Potency [8] | Potency [9] | Potency [10] | Potency [11] | Potency [12] | Potency [13] | Potency [14] | caspase-3 activation [15] 1.47% | outcome [16] | outcome [17] | outcome [18] | outcome [19]

CC(=O)c1cccc([N+](=O)[O-])c1
inactive: Potency [1] > 92 µM | Potency [2] > 92 µM | Potency [3] > 92 µM | Potency [4] > 92 µM | Potency [5] > 92 µM | Potency [6] > 92 µM | activity change, negative = cytotoxicity [7] 0.298% | Potency [8] | Potency [9] | Potency [10] | Potency [11] | Potency [12] | Potency [13] | Potency [14] | caspase-3 activation [15] -0.656% | outcome [16] | outcome [17]

COC(=O)CCCC(=O)OC
inactive: Potency [1] > 92 µM | Potency [2] > 92 µM | Potency [3] > 92 µM | Potency [4] > 92 µM | Potency [5] > 92 µM | Potency [6] > 92 µM | outcome [20] | Potency [9] | Potency [10] | Potency [11] | Potency [12] | Potency [13] | Potency [14] | caspase-3 activation [15] 0.321% | outcome [16] | outcome [17] | outcome [18] | outcome [19]

CCC=O
inactive: Potency [1] > 92 µM | Potency [2] > 92 µM | Potency [3] > 92 µM | Potency [4] > 92 µM | Potency [5] > 92 µM | Potency [6] > 92 µM | activity change, negative = cytotoxicity [7] 1.92% | Potency [8] | Potency [9] | Potency [10] | Potency [11] | Potency [12] | Potency [13] | Potency [14] | caspase-3 activation [15] 3.47% | outcome [16] | outcome [17] | outcome [18] | outcome [19]

Nc1cc(S(=O)(=O)O)ccc1O
inactive: Potency [1] > 92 µM | Potency [2] > 92 µM | Potency [3] > 92 µM | Potency [4] > 92 µM | Potency [5] > 92 µM | Potency [6] > 92 µM | outcome [20] | Potency [8] | Potency [9] | Potency [10] | Potency [11] | Potency [12] | Potency [13] | Potency [14] | caspase-3 activation [15] -0.212% | outcome [16] | outcome [17] | outcome [19]

CCCCCCC(=O)O
inactive: Potency [1] > 92 µM | Potency [2] > 92 µM | Potency [3] > 92 µM | Potency [4] > 92 µM | Potency [5] > 92 µM | Potency [6] > 92 µM | outcome [20] | Potency [8] | Potency [9] | Potency [10] | Potency [12] | Potency [13] | Potency [14] | caspase-3 activation [15] 0.927% | outcome [16] | outcome [17] | outcome [18] | outcome [19]

Cc1ccc(C)c(N)c1
inactive: Potency [1] > 92 µM | Potency [2] > 92 µM | Potency [3] > 92 µM | Potency [4] > 92 µM | Potency [5] > 92 µM | Potency [6] > 92 µM | outcome [20] | Potency [9] | Potency [10] | Potency [11] | Potency [12] | Potency [13] | Potency [14] | caspase-3 activation [15] 0.403% | outcome [16] | outcome [17] | outcome [18] | outcome [19]

[O-]/[N+](=N\O)c1ccccc1
inactive: Potency [1] > 92 µM | Potency [2] > 92 µM | Potency [3] > 92 µM | Potency [4] > 92 µM | Potency [5] > 92 µM | Potency [6] > 92 µM | outcome [20] | Potency [8] | Potency [10] | Potency [11] | Potency [13] | Potency [14] | caspase-3 activation [15] -1.18% | outcome [16] | outcome [17] | outcome [19]

O=C(O)c1cccc(Cl)c1Cl
inactive: Potency [1] > 92 µM | Potency [2] > 92 µM | Potency [3] > 92 µM | Potency [4] > 92 µM | Potency [5] > 92 µM | Potency [6] > 92 µM | outcome [20] | Potency [8] | Potency [9] | Potency [10] | Potency [11] | Potency [12] | Potency [13] | Potency [14] | caspase-3 activation [15] 0.107% | outcome [16] | outcome [17] | outcome [18] | outcome [19]

From PubChem BioAssay (NCATS)
